Whole data set: some 16,000 sequences, median “rpm ratio (pull-down/input)” near 0.5, cut for the highest 2% near 5.5. The list comes from a sample in which the highest values are over-represented; it also holds similar and randomly drawn sequences.

We go through 35 sequences from paper PMC12820563, “FoxP3 forms a head-to-head dimer in vivo and stabilizes its multimerization on adjacent microsatellites”.

The assay has as its target T1, MBP-FoxP3dN (Mus musculus, UniProt Q99JB6 188-423).
T1 sequence: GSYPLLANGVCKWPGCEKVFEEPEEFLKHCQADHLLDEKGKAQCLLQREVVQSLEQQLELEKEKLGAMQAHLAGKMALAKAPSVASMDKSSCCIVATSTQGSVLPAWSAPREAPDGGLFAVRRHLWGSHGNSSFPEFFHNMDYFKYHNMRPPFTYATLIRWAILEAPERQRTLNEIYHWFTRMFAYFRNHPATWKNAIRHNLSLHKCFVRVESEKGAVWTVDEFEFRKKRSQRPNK
Briefly: PD-seq (MBP pull-down with sequencing); 20 mM Tris-HCl pH 7.5, 100 mM NaCl, 1.5 mM MgCl2, 0.4 uM protein, 0.1 uM dsDNA library, 30 min, room temperature, amylose pull-down; high values mean tight binding. To be noted: protein: recombinant; tags: His6-MBP; chain copies: 2; dsDNA, one strand shown. A digest of the protocol:
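Mouse FoxP3 or FoxP1 fragment lacking the N-terminus, His6-MBP-tagged and expressed in E. coli, was incubated at 0.4 µM with 0.1 µM Klenow-filled degenerate double-stranded DNA library for 30 min at room temperature in Tris pH 7.5 buffer with NaCl and MgCl2. Complexes captured on amylose resin were washed three times and their DNA sequenced on Illumina. Binding is reads-per-million enrichment of pull-down over input, replicates pooled.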
On to “GATGATTGTTCTCCCAGCTGATGAATTGGGTGGTTCGAGTAAACAAATTTTCCTAATCTTTCTGTTCAAGCGCCATCTAC”, for which the binding signal was 0.736 RPM ratio (pull-down/input). As for “GATGATTGTTCTCCCAGCTGATGAATTGGGGATTTCGAGTAAACAAATTTTCCTAATCTTTCTGTTCAAGCGCCATCTAC”, the figure is 0.404 RPM ratio (pull-down/input); as for “GATGATTGTTCTCCCAGCTGATGAATTGGTTGGTTCGAGTAAACAAATTTTCCTAATCTTTCTGTTCAAGCGCCATCTAC”, 3.77 RPM ratio (pull-down/input); as for “GATGATTGTTCTCCCAGCTGATGAATTGGTGAATTCGAGTAAACAAATTTTCCTAATCTTTCTGTTCAAGCGCCATCTAC”, 0.867 RPM ratio (pull-down/input). Regarding “GATGATTGTTCTCCCAGCTGATGAATTGCGCTGATCGAGTAAACAAATTTTCCTAATCTTTCTGTTCAAGCGCCATCTAC”, the binding signal is 0.898 RPM ratio (pull-down/input). With “GATGATTGTTCTCCCAGCTGATGAATTGGAGCTGTCGAGTAAACAAATTTTCCTAATCTTTCTGTTCAAGCGCCATCTAC”, the binding signal is 0.312 RPM ratio (pull-down/input). As for “GATGATTGTTCTCCCAGCTGATGAATTGGGAATTTCGAGTAAACAAATTTTCCTAATCTTTCTGTTCAAGCGCCATCTAC”, the binding signal was 1.3 RPM ratio (pull-down/input).

Take “GATGATTGTTCTCCCAGCTGATGAATTGTATATATCGAGTAAACAAATTTTCCTAATCTTTCTGTTCAAGCGCCATCTAC”: the binding signal is 3.21 RPM ratio (pull-down/input). Regarding “GATGATTGTTCTCCCAGCTGATGAATTGTTTTGATCGAGTAAACAAATTTTCCTAATCTTTCTGTTCAAGCGCCATCTAC”, the binding signal was 4.03 RPM ratio (pull-down/input). For the sequence “GATGATTGTTCTCCCAGCTGATGAATTCTCCCATTCGAGTAAACAAATTTTCCTAATCTTTCTGTTCAAGCGCCATCTAC”, the binding signal is 0.243 RPM ratio (pull-down/input). As to “GATGATTGTTCTCCCAGCTGATGAATTACGCAGCTCGAGTAAACAAATTTTCCTAATCTTTCTGTTCAAGCGCCATCTAC”, the binding signal was 1.78 RPM ratio (pull-down/input). With “GATGATTGTTCTCCCAGCTGATGAATTCATTTGCTCGAGTAAACAAATTTTCCTAATCTTTCTGTTCAAGCGCCATCTAC”, the binding signal was 2.92 RPM ratio (pull-down/input). As for “GATGATTGTTCTCCCAGCTGATGAATTCTGTTGATCGAGTAAACAAATTTTCCTAATCTTTCTGTTCAAGCGCCATCTAC”, the figure is 6.26 RPM ratio (pull-down/input); as for “GATGATTGTTCTCCCAGCTGATGAATTTTTGTTATCGAGTAAACAAATTTTCCTAATCTTTCTGTTCAAGCGCCATCTAC”, 2.29 RPM ratio (pull-down/input). On to “GATGATTGTTCTCCCAGCTGATGAATTCGCCCACTCGAGTAAACAAATTTTCCTAATCTTTCTGTTCAAGCGCCATCTAC”, for which the binding signal was 0.406 RPM ratio (pull-down/input).

For “GATGATTGTTCTCCCAGCTGATGAATTATGTATATCGAGTAAACAAATTTTCCTAATCTTTCTGTTCAAGCGCCATCTAC”, the binding signal is 5.96 RPM ratio (pull-down/input). Take “GATGATTGTTCTCCCAGCTGATGAATTATGTATCTCGAGTAAACAAATTTTCCTAATCTTTCTGTTCAAGCGCCATCTAC”: the binding signal was 5.75 RPM ratio (pull-down/input). Turning to “GATGATTGTTCTCCCAGCTGATGAATTTTTCGTGTCGAGTAAACAAATTTTCCTAATCTTTCTGTTCAAGCGCCATCTAC”, the binding signal is 0.363 RPM ratio (pull-down/input). With “GATGATTGTTCTCCCAGCTGATGAATTAGCTTCTTCGAGTAAACAAATTTTCCTAATCTTTCTGTTCAAGCGCCATCTAC”, the binding signal was 0.901 RPM ratio (pull-down/input). Consider “GATGATTGTTCTCCCAGCTGATGAATTTATTTGTTCGAGTAAACAAATTTTCCTAATCTTTCTGTTCAAGCGCCATCTAC”, for which the binding signal is 6.33 RPM ratio (pull-down/input). With “GATGATTGTTCTCCCAGCTGATGAATTTTGCATCTCGAGTAAACAAATTTTCCTAATCTTTCTGTTCAAGCGCCATCTAC”, the binding signal is 7.18 RPM ratio (pull-down/input). As for “GATGATTGTTCTCCCAGCTGATGAATTGCAACAATCGAGTAAACAAATTTTCCTAATCTTTCTGTTCAAGCGCCATCTAC”, the figure is 7.74 RPM ratio (pull-down/input). Take “GATGATTGTTCTCCCAGCTGATGAATTAGGCACGTCGAGTAAACAAATTTTCCTAATCTTTCTGTTCAAGCGCCATCTAC”: the binding signal was 1.03 RPM ratio (pull-down/input). “GATGATTGTTCTCCCAGCTGATGAATTCTCTTGCTCGAGTAAACAAATTTTCCTAATCTTTCTGTTCAAGCGCCATCTAC”: the binding signal is 0.273 RPM ratio (pull-down/input). On to “GATGATTGTTCTCCCAGCTGATGAATTCACTTGTTCGAGTAAACAAATTTTCCTAATCTTTCTGTTCAAGCGCCATCTAC”, for which the binding signal is 1.02 RPM ratio (pull-down/input). Regarding “GATGATTGTTCTCCCAGCTGATGAATTCTGTGTATCGAGTAAACAAATTTTCCTAATCTTTCTGTTCAAGCGCCATCTAC”, the binding signal was 5.85 RPM ratio (pull-down/input). Regarding “GATGATTGTTCTCCCAGCTGATGAATTCTGTGTTTCGAGTAAACAAATTTTCCTAATCTTTCTGTTCAAGCGCCATCTAC”, the binding signal is 3.31 RPM ratio (pull-down/input). As to “GATGATTGTTCTCCCAGCTGATGAATTTGAGCATTCGAGTAAACAAATTTTCCTAATCTTTCTGTTCAAGCGCCATCTAC”, the binding signal is 5.36 RPM ratio (pull-down/input). On to “GATGATTGTTCTCCCAGCTGATGAATTTAAGGATTCGAGTAAACAAATTTTCCTAATCTTTCTGTTCAAGCGCCATCTAC”, for which the binding signal is 0.302 RPM ratio (pull-down/input). As for “GATGATTGTTCTCCCAGCTGATGAATTTCATCTGTCGAGTAAACAAATTTTCCTAATCTTTCTGTTCAAGCGCCATCTAC”, the figure is 0.411 RPM ratio (pull-down/input); as for “GATGATTGTTCTCCCAGCTGATGAATTTTGTTACTCGAGTAAACAAATTTTCCTAATCTTTCTGTTCAAGCGCCATCTAC”, 3.84 RPM ratio (pull-down/input); as for “GATGATTGTTCTCCCAGCTGATGAATTGCGTTTTTCGAGTAAACAAATTTTCCTAATCTTTCTGTTCAAGCGCCATCTAC”, 2.11 RPM ratio (pull-down/input).

“GATGATTGTTCTCCCAGCTGATGAATTTCCGCATTCGAGTAAACAAATTTTCCTAATCTTTCTGTTCAAGCGCCATCTAC”: the binding signal was 6.24 RPM ratio (pull-down/input). As for “GATGATTGTTCTCCCAGCTGATGAATTTATTCTTTCGAGTAAACAAATTTTCCTAATCTTTCTGTTCAAGCGCCATCTAC”, the binding signal is 0.542 RPM ratio (pull-down/input). “GATGATTGTTCTCCCAGCTGATGAATTCAGCAACTCGAGTAAACAAATTTTCCTAATCTTTCTGTTCAAGCGCCATCTAC”: the binding signal is 4.78 RPM ratio (pull-down/input).
